# Laboratory results from PubChem BioAssay AID1159580 (chemical genetic matrix, 2015).
# Several values for one entry are separate records, joined by “and”; a condition that tells them apart may be missing. Equal entries are not always repeated. Hit rate of the full screen: of about 5,500 compounds, about 2,000 (36%) were called active. Roughly 18% stayed inconclusive and do not appear here. The list shows a part of the results. Values without a mark were called inactive. Cut-off read from the data, not from the text of the source: active = normalized growth mostly below about 0.91 (no sharp cut-off); inconclusive = no clear call, values can overlap the other calls; inactive = mostly above about 0.92.
# Test: chemical genetic growth profiling, strain panel (AID 1159580);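 note: tested at 20 µM; growth read once vehicle control cultures reached saturation at 30 °C; 1 = growth at the plate median or of vehicle wells; lower values mean less growth of the strain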
# Conditions: S. cerevisiae deletion strains, growth OD
smiles,measurement,setting,value
CCCOc1ccc2nc(NC(=O)OC)[nH]c2c1,normalized growth,"locus YAL021C, strain ccr4, stronger effect = lower value",1.03
same,normalized growth,"locus YAL026C, strain drs2, stronger effect = lower value",1.02
same,normalized growth,"locus YAL030W, strain snc1, stronger effect = lower value",1.02
same,normalized growth,"locus YBL061C, strain skt5, stronger effect = lower value",1.01
same,normalized growth,"locus YBR009C, strain hhf1, stronger effect = lower value",1.01
same,normalized growth,"locus YBR021W, strain FUR4, stronger effect = lower value",1.01
same,normalized growth,"locus YBR023C, strain chs3, stronger effect = lower value",1.02
same,normalized growth,"locus YBR171W, strain sec66, stronger effect = lower value",1.02
same,normalized growth,"locus YBR229C, strain ROT2, stronger effect = lower value",0.992
same,normalized growth,"locus YBR231C, strain swc5, stronger effect = lower value",1.01
same,normalized growth,"locus YBR279W, strain paf1, stronger effect = lower value",1.02
same,normalized growth,"locus YCL011C, strain gbp2, stronger effect = lower value",1.01
same,normalized growth,"locus YCL016C, strain dcc1, stronger effect = lower value",1.02
same,normalized growth,"locus YCL029C, strain bik1, stronger effect = lower value",0.974
same,normalized growth,"locus YCL061C, strain MRC1, stronger effect = lower value",1.01
same,normalized growth,"locus YCL069W, strain vba3, stronger effect = lower value",1.02
same,normalized growth,"locus YCR088W, strain abp1, stronger effect = lower value",1.02
same,normalized growth,"locus YDL005C, strain med2, stronger effect = lower value",1.02
same,normalized growth,"locus YDL035C, strain GPR1, stronger effect = lower value",1.01
same,normalized growth,"locus YDL040C, strain nat1, stronger effect = lower value",1.02
same,normalized growth,"locus YDL074C, strain BRE1, stronger effect = lower value",1.02
same,normalized growth,"locus YDL101C, strain DUN1, stronger effect = lower value",0.997
same,normalized growth,"locus YDL134C, strain PPH21, stronger effect = lower value",0.982
same,normalized growth,"locus YDL185W, strain tfp1, stronger effect = lower value",0.976
same,normalized growth,"locus YDL192W, strain arf1, stronger effect = lower value",0.97
same,normalized growth,"locus YDR001C, strain nth1, stronger effect = lower value",1.02
same,normalized growth,"locus YDR069C, strain doa4, stronger effect = lower value",1.01
same,normalized growth,"locus YDR101C, strain arx1, stronger effect = lower value",1.01
same,normalized growth,"locus YDR137W, strain rgp1, stronger effect = lower value",0.951
same,normalized growth,"locus YDR150W, strain NUM1, stronger effect = lower value",0.996
same,normalized growth,"locus YDR159W, strain sac3, stronger effect = lower value",1.01
same,normalized growth,"locus YDR162C, strain NBP2, stronger effect = lower value",0.983
same,normalized growth,"locus YDR195W, strain ref2",1.04
same,normalized growth,"locus YDR297W, strain sur2, stronger effect = lower value",1.02
same,normalized growth,"locus YDR318W, strain mcm21, stronger effect = lower value",0.977
same,normalized growth,"locus YDR334W, strain swr1, stronger effect = lower value",1.01
same,normalized growth,"locus YDR335W, strain msn5, stronger effect = lower value",1.02
same,normalized growth,"locus YDR388W, stronger effect = lower value",0.981
same,normalized growth,"locus YDR392W, strain spt3, stronger effect = lower value",0.99
same,normalized growth,"locus YDR502C, strain sam2, stronger effect = lower value",0.983
same,normalized growth,"locus YEL003W, strain gim4, stronger effect = lower value",0.841 (active)
same,normalized growth,"locus YEL037C, strain rad23, stronger effect = lower value",1.01
same,normalized growth,"locus YEL061C, strain CIN8 (second series), stronger effect = lower value",1.02
same,normalized growth,"locus YEL061C, strain CIN8, stronger effect = lower value",0.999
same,normalized growth,"locus YER015W, strain faa2, stronger effect = lower value",1
same,normalized growth,"locus YER016W, strain bim1, stronger effect = lower value",1.02
same,normalized growth,"locus YER110C, stronger effect = lower value",0.968
same,normalized growth,"locus YER111C, strain swi4, stronger effect = lower value",1.01
same,normalized growth,"locus YER155C, strain BEM2 (second series), stronger effect = lower value",1.02
same,normalized growth,"locus YER155C, strain BEM2, stronger effect = lower value",0.992
same,normalized growth,"locus YER167W, strain BCK2, stronger effect = lower value",0.988
same,normalized growth,"locus YFR010W, strain ubp6, stronger effect = lower value",1.02
same,normalized growth,"locus YGL078C, strain dbp3, stronger effect = lower value",0.982
same,normalized growth,"locus YGL086W, strain mad1, stronger effect = lower value",0.989
same,normalized growth,"locus YGL167C, strain pmr1, stronger effect = lower value",1.01
same,normalized growth,"locus YGL173C, strain kem1, stronger effect = lower value",1.02
same,normalized growth,"locus YGL227W, strain vid30, stronger effect = lower value",1.02
same,normalized growth,"locus YGL240W, strain doc1, stronger effect = lower value",1
same,normalized growth,"locus YGL248W, strain PDE1, stronger effect = lower value",0.986
same,normalized growth,"locus YGL253W, strain hxk2, stronger effect = lower value",1.01
same,normalized growth,"locus YGR078C, strain PAC10, stronger effect = lower value",0.856
same,normalized growth,"locus YGR135W, strain pre9, stronger effect = lower value",0.953
same,normalized growth,"locus YGR229C, strain SMI1, stronger effect = lower value",0.983
same,normalized growth,"locus YGR252W, strain gcn5, stronger effect = lower value",0.956
same,normalized growth,"locus YHR013C, strain ard1, stronger effect = lower value",1.01
same,normalized growth,"locus YHR027C, strain rpn1, stronger effect = lower value",1.01
same,normalized growth,"locus YHR030C, strain SLT2, stronger effect = lower value",0.988 and 1.02
same,normalized growth,"locus YHR079C, strain IRE1 (second series), stronger effect = lower value",0.986
same,normalized growth,"locus YHR079C, strain IRE1, stronger effect = lower value",1.02
same,normalized growth,"locus YHR094C, strain hxt1, stronger effect = lower value",0.982
same,normalized growth,"locus YHR129C, strain ARP1, stronger effect = lower value",0.989
same,normalized growth,"locus YHR142W, strain chs7, stronger effect = lower value",1.03
same,normalized growth,"locus YHR200W, strain rpn10, stronger effect = lower value",0.98
same,normalized growth,"locus YIL066C, strain RNR3, stronger effect = lower value",0.996
same,normalized growth,"locus YIL073C, strain SPO22, stronger effect = lower value",0.964
same,normalized growth,"locus YIL125W, strain kgd1, stronger effect = lower value",0.993
same,normalized growth,"locus YIR030C, strain dcg1, stronger effect = lower value",0.983
same,normalized growth,"locus YJL092W, strain hpr5, stronger effect = lower value",1.01
same,normalized growth,"locus YJL095W, strain BCK1 (second series), stronger effect = lower value",1.02
same,normalized growth,"locus YJL095W, strain BCK1, stronger effect = lower value",1.01 and 1.06
same,normalized growth,"locus YJL115W, strain asf1, stronger effect = lower value",1
same,normalized growth,"locus YJL129C, strain trk1, stronger effect = lower value",1.03
same,normalized growth,"locus YJL134W, strain LCB3, stronger effect = lower value",0.995
same,normalized growth,"locus YJL154C, strain vps35, stronger effect = lower value",1.02
same,normalized growth,"locus YJL164C, strain tpk1, stronger effect = lower value",1.02
same,normalized growth,"locus YJL166W, strain qcr8, stronger effect = lower value",1.02
same,normalized growth,"locus YJL168C, strain set2, stronger effect = lower value",0.994
same,normalized growth,"locus YJL187C, strain SWE1 (second series), stronger effect = lower value",1.01
same,normalized growth,"locus YJL187C, strain SWE1, stronger effect = lower value",1.01
same,normalized growth,"locus YJR043C, strain POL32, stronger effect = lower value",0.991
same,normalized growth,"locus YJR066W, strain TOR1, stronger effect = lower value",0.94
